Among all 52,000 compounds or so, about 4,300 (8.3%) were called active. Only a selection was taken, and actives are over-represented in it overall. Unmarked numbers belong to inactive results. No stated cut-off is given here; in the data, active means survival mostly below about 52% (no sharp cut-off); inactive means mostly above about 56%.

This assay has as its system DeltatarO mutant. Kind of assay: growth inhibition of S. aureus wild type versus tarO mutant, primary screen, teichoic acid synthesis inhibitors, RN4220, OD600 (AID 463173). Conditions: OD600, 18 h, stronger effect = lower value, screened at 18.75 µg/mL (by protocol).
As to `COc1ccc(-n2c(C)nnc2SCc2nc(-c3ccc(OC)c(OC)c3)no2)cc1`, the survival is 71%.
For `Cc1ccccc1NC(=O)c1nc(S(C)(=O)=O)ncc1N(Cc1ccco1)Cc1sccc1C`, the survival is 43% (active).
For `Cc1ccc(NC(=O)Cn2nnc(-c3nc(-c4ccncc4)no3)c2N)c(C)c1` the value was 92%.
For `Cc1cccc(CNS(=O)(=O)c2ccc(-c3cnc(C4CC4)o3)cc2)c1`, the survival was 52% (active).
For `COc1cccc(Oc2nc(C)nc3c2oc2ccccc23)c1` the value was 25% (active); for `Cc1oc(-c2cccc(Cl)c2)nc1CN1CCC(C(=O)NCCCN2CCN(c3cccc(Cl)c3)CC2)CC1`, 63%.
To `O=C(NC1CCCCC1)c1ccc(Cn2c(SCc3ccccc3F)nc3cccnc32)cc1` belongs 80%; to `COc1ccccc1NC(=O)CSc1nnc(-c2nonc2NC(C)=O)n1-c1ccccc1`, 63%.
Regarding `Cc1ccc(/C=C/c2onc(C)c2S(=O)(=O)N2CCC(C(=O)NCc3ccc(OC(C)C)cc3)CC2)cc1`, the survival is 69%.
Regarding `Cc1ccc(NC(=O)c2nc(S(C)(=O)=O)ncc2N(Cc2ccco2)Cc2ccco2)cc1C`, the survival is 50%.
For `Cc1ccc(-c2nnc(SCc3cccc(C#N)c3)o2)cc1` the value was 62%; for `O=S(=O)(c1ccc2nc(N3CCN(c4cccc(Cl)c4)CC3)ccc2c1)N1CCCCC1`, 81%; for `CCCOc1ccc(C2C(=O)N(C3CCCCCC3)CC(=O)N2CCC)cc1OC` (configuration not stated), -4% (active).
To `COc1ccc(C2C=C(c3ccccc3)Nc3nc(NS(=O)(=O)c4ccc(Cl)cc4)nn32)cc1` (configuration not stated) belongs 3% (active).
Take `COc1cccc(CNS(=O)(=O)c2cnc(N)nc2)c1`: the survival is 64%.
For `O=C(c1ccc(F)cc1)c1cn(Cc2ccccc2F)c2cc3c(cc2c1=O)OCCO3` the value was 83%; for `Cc1nc2c(C(=O)NCCc3ccc(Cl)cc3)c[nH]n2c(=O)c1Cc1ccccc1F`, -12% (active); for `CC(=O)c1ccc(NC(=O)Cn2c(=O)nc(-c3ccccc3)c3cc(Cl)ccc32)cc1`, 115%.
As to `O=[N+]([O-])c1cc(-c2nc(-c3ccccc3)no2)ccc1NCCc1ccccc1`, the survival is 58%.
With `O=C(c1ccco1)c1cn(CCOc2ccc(F)cc2)c2ccccc12`, the survival is 99%.
For `CC(C)(C)c1ccc(CSC2=Nc3ccccc3C3=NC(CC(=O)NCc4cccs4)C(=O)N23)cc1` (configuration not stated) the value was 68%; for `Oc1ccccc1-c1nc(/C=C/c2ccccc2Cl)nn1-c1ccccc1`, 14% (active); for `Cc1oc(-c2ccc(Cl)cc2)nc1CN1CCCC(C(=O)NCCc2ccc(Cl)cc2)C1` (configuration not stated), 54%.
With `Cc1ccc(C)c(N2CCN(S(=O)(=O)c3ccc4c(c3)OCCO4)CC2)c1`, the survival was 76%.
Turning to `O=C(Cn1cc(C(=O)c2ccco2)c2ccccc21)Nc1ccccc1Cl`, the survival was 80%.
With `O=C(Nc1cccs1)Nc1ccc(F)cc1F`, the survival is 83%.
To `CCCCN1CC(c2nc3ccccc3n2CCCCOc2cc(C)cc(C)c2)CC1=O` (configuration not stated) belongs 33% (active); to `CCOc1ccc(NC(=O)c2cc(=O)c3ccc(C)c(C)c3o2)cc1`, 60%; to `COc1ccccc1NC(=O)CSc1nc(-c2cccc(Cl)c2)nc2c1Cc1c(CO)cnc(C)c1O2`, 87%.
For `COc1ccc(-c2cn3nc(SCC(=O)Nc4ccc(C)c(Cl)c4)ccc3n2)cc1`, the survival was 94%.
On to `COc1ccc(S(=O)(=O)c2cn(C)c3cc(N4CCOCC4)c(F)cc3c2=O)cc1`, for which the survival is 96%.
To `COc1ccccc1Cn1cc(C(=O)c2ccc(Cl)cc2)c(=O)c2cc3c(cc21)OCCO3` belongs 83%.
To `CCOC(=O)c1cc(S(=O)(=O)N2CCN(c3ccc(OC)cc3)CC2)[nH]n1` belongs 128%; to `Cc1cc(C(=O)NCc2ccccc2Cl)c2c(C)nn(-c3cccc(F)c3)c2n1`, 68%; to `Cc1ccc2oc(-c3ccc(C)c(NC(=O)/C=C/c4ccc(Cl)cc4)c3)nc2c1`, 90%.
To `Cc1ccc(N2CCN(C(=O)c3cnn(-c4ccc(C)c(C)c4)c3C3CCNCC3)CC2)c(C)c1` belongs 55%; to `CCCc1ccc(S(=O)(=O)N2CCC(c3nnc(-c4cccc(C)c4)o3)CC2)cc1`, 75%.
For the molecule `CCOc1ccc(-n2nc(CO)c(C(=O)NCC(C)O)n2)cc1` (configuration not stated), the survival was 39% (active).
Turning to `CCc1ccccc1NC(=O)CCn1cccn1`, the survival is 135%.
For `Cc1cccc(-n2cc(-c3ccccc3)c3c(N4CCC(C)CC4)ncnc32)c1` the value was 90%.
On to `CCCCN1CC(c2nc3ccccc3n2CCCCOc2ccccc2C)CC1=O` (configuration not stated), for which the survival was 34% (active).
To `COc1cccc(CNCCSc2nnnn2C)c1OCc1ccccc1` belongs 79%; to `O=C(NCc1ccco1)c1ccc2c(c1)N(Cc1ccc(F)cc1)C(=O)c1ccccc1S2=O` (configuration not stated), 76%.
To `Cc1ccc(C)c2c(N)c3c(nc12)CCCCC3` belongs 96%.
To `O=C(O)CCC(=O)Nc1ccncc1` belongs 92%; to `CC(C)Nc1ccc(-c2nc(-c3ccco3)no2)cc1[N+](=O)[O-]`, 107%; to `Cc1ccc(-c2nc3n(n2)C(=O)CC(c2ccc(C)cc2)S3)cc1` (configuration not stated), 90%.
As to `Cc1ccc2nc(-c3ccc(Cl)c(NC(=O)COc4cccc(C)c4C)c3)oc2c1`, the survival was 48% (active).
To `Cc1nn(-c2ccccc2)c(-n2cccc2)c1C(=O)NCCc1ccc(Cl)cc1` belongs 4% (active).
For `Cc1ccc(CNC(=O)c2cc3sc(Cl)cc3n2C)cc1` the value was 80%.
For `Cc1ccc2nc(-c3ccco3)c(Nc3ccc4c(c3)OCCO4)n2c1` the value was 67%; for `Cc1ccc(NC(=O)Cn2c(CCC(=O)O)ccc2-c2cccs2)cc1Cl`, 59%; for `Cc1cc(C)cc(N2CCn3c2nc2c3c(=O)n(CCCc3ccccc3)c(=O)n2C)c1`, 67%.
As for `CCCNC(=O)c1ccc(Cn2c(SCC(N)=O)nc3ccccc3c2=O)cc1`, the survival was 91%.
To `CCCN(CCC)CCCNC(=O)Cn1ncc2c3ccccc3n(Cc3ccc(F)cc3)c2c1=O` belongs 91%; to `COc1ccc(Cl)cc1NC(=O)CCS(=O)(=O)c1nc(-c2cccs2)cc(C(F)(F)F)n1`, 63%; to `Cc1ccc(S(=O)(=O)N2CCC(C(=O)NCc3ccccc3Cl)CC2)cc1`, 74%.
To `Cc1ccc(C)c(CN2C(=O)c3ccccc3Sc3ccc(C(=O)NCc4ccc5c(c4)OCO5)cc32)c1` belongs 89%.
To `COc1ccc(-c2nc3sc(CCNS(=O)(=O)c4ccccc4)c(C)n3n2)cc1` belongs 64%.
Consider `CCC1CCCCN1C(=O)CSc1nc2c([nH]c3ccccc32)c(=O)n1-c1cccc(OC)c1` (configuration not stated), for which the survival is 66%.
For `COc1cccc(-n2c(SCC(N)=O)nc3c(oc4ccccc43)c2=O)c1` the value was 67%; for `CCC(=O)N1CCc2cc(OC)c(OC)cc2C1COc1ccc2c(C)cc(=O)oc2c1` (configuration not stated), 136%; for `N=Nc1c(O)n(CC(=O)Nc2ccccc2)c2ccccc12`, 87%.
On to `Cc1ccc2occ(CC(=O)N(Cc3ccc(C(C)C)cc3)C3CCS(=O)(=O)C3)c2c1` (configuration not stated), for which the survival was 66%.
As to `O=C(Nc1ccc(N2CCC(N3CCCCC3)CC2)c(C(=O)O)c1)c1ccccc1`, the survival was 96%.
For `O=C(Nc1cccc(-c2nc3ncccc3o2)c1)c1ccc(-c2cccc(Cl)c2Cl)o1` the value was 79%; for `CCOc1ccc(/C=C/c2nc(C#N)c(NC(C)CC)o2)cc1` (configuration not stated), 68%; for `Cc1cc(C)c2c(=O)cc(C(=O)Nc3sc4c(c3C#N)CCCC4)oc2c1`, 12% (active).
For `CCc1ccc(-n2nc(CO)c(C(=O)NCc3cccs3)n2)cc1` the value was 60%.
As for `CC(C)N1C(=O)C(O)(c2c[nH]c3ccccc23)c2ccccc21` (configuration not stated), the survival was 129%.
Take `COc1ccc(NC(=O)CN2CCCN(Cc3ccc(Cl)cc3)S2(=O)=O)cc1Cl`: the survival was 60%.
Take `Cc1ccc(-c2nc(SCc3ccc(Br)cc3)n3[nH]c(=O)cc3n2)cc1`: the survival was 37% (active).
As to `Cc1nc2c(c(SCC(=O)Nc3ccccc3C(F)(F)F)n1)CCC2`, the survival is 60%.
For `COc1cccc(Cn2c(=O)n(CCc3ccccc3)c(=O)c3c2c2cc(OC)ccc2n3C)c1` the value was 81%; for `CCc1c(C)sc(NC(=O)c2cc(-c3ccc(OC)c(OC)c3)on2)c1C#N`, 149%; for `COc1ccc(-n2ccnc(NCc3ccc(C)cc3)c2=O)cc1OC`, 94%.
To `CCOC(=O)C1CCN(C(=O)c2ccc(-n3ccc4ccccc43)s2)CC1` belongs 72%; to `COc1cc(OC)cc(-c2nc3n(n2)C(c2ccccc2F)C(C(=O)Nc2cccnc2)=C(C)N3)c1` (configuration not stated), 45% (active).
Take `Cn1c(=O)c(=O)n(C)c2cc(N3CCOCC3)c(NS(=O)(=O)c3ccc(F)c(Cl)c3)cc21`: the survival is 67%.
To `N=c1n(CCO)c2ccccc2n1Cc1ccccc1F` belongs 47% (active); to `Cc1nnc(NC(=O)c2nc(SC(C)C)ncc2Cl)s1`, 72%.
With `Cc1ccc(NC2(c3ccccc3)C(=O)c3ccccc3C2=O)cc1F`, the survival is 58% (active).
For `COc1ccc(C2CC(=O)c3cc(-c4nc(-c5ccc(Cl)cc5)cs4)c(=O)[nH]c3C2)cc1` (configuration not stated) the value was 167%; for `CNC(=O)C1CCC(Cn2c(=O)c3sccc3n(CC(=O)Nc3ccccc3)c2=O)CC1` (configuration not stated), 75%; for `O=C1C(=O)N(C2CCN(C(=O)c3ccccc3Cl)CC2)CCN1Cc1ccc(F)cc1`, 67%.
With `O=C(NCCCCc1ccccc1)c1nn(-c2ccccc2)nc1CO`, the survival was 58%.
For `COc1ccc(-c2noc(-c3ccc(NCc4ccccc4OC)c([N+](=O)[O-])c3)n2)cc1` the value was 57%; for `Cc1ccc(N2CCN(C(=O)c3cn(C)c4ccc(S(=O)(=O)N(C)C5CCCCC5)cc4c3=O)CC2C)cc1` (configuration not stated), 91%.
To `COc1ccc(-n2c(SCC(=O)NCc3ccc(C)cc3)nc3n[nH]c(C)c3c2=N)cc1` belongs 87%; to `CCOC(=O)C1=C(SCC)c2cc3c(n2C1=O)CCCC3`, 83%; to `Cc1ccc(COC(=O)c2ccc(-c3nnn(Cc4ccc(C)cc4)n3)cc2)cc1`, 69%.
For `O=c1[nH]nc(-c2ccccc2)c2cc3c(=O)[nH]nc(-c4ccccc4)c3cc12` the value was 100%.
As to `COc1ccc(-c2cc(C(=O)NCc3ccc(C)cc3)c3cc(C(C)C)ccc3n2)cc1`, the survival was 76%.
In the case of `COC(=O)c1c(NC(=O)c2c(OC)cccc2OC)sc2c1CCCC2`, the survival is 13% (active).
Turning to `Cc1c(C(=O)N(C)C)sc2c1c(=O)n(-c1ccccc1C(F)(F)F)c(=O)n2Cc1cccc(F)c1`, the survival is 78%.
`CC(C)CC(=O)Nc1ccc(Cl)c(-c2nc3ccccc3[nH]2)c1`: the survival is 39% (active).
To `COc1ccccc1C1CC(=O)N(c2cccc(C(F)(F)F)c2)C2=C1C(=O)OC2` (configuration not stated) belongs 56%.
